Measured values from PubChem BioAssay (EPA / NIEHS).
Active and inactive are the calls of the source. Rule for the calls: active = hit-call score of the fitted dose curve at least 0.9, where 1 is the maximum; inactive = score below 0.9.

The compounds below were run on Cytochrome P450 7A1 (Homo sapiens) (UniProt P22680) (assay: LTEA_HepaRG_CYP7A1: Life Technologies and Expression Analysis (LTEA) Assay for Cytochrome P450 7A1 (CYP7A1) using HepaRG (AID 2283496)). Conditions: mRNA level, 48 h; actives raise or lower the signal.
In short: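 HepaRG, 48 h exposure, 8-pt half-log series from 100 uM, 0.5% DMSO vehicle, duplicates. Readout: TaqMan qRT-PCR mRNA vs three housekeeping genes; bidirectional curve fit against DMSO baseline.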

Row | SMILES | outcome | AC50
1 | c1ccc2n[nH]nc2c1 | inactive | 
2 | Cc1oc2c(NC(=O)c3c(Cl)cccc3Cl)cccc2c1C(C)(C)O |  | 57.3 µM (active)
3 | Cc1cc(F)ccc1-c1cc(N2CC[C@@H](O)[C@H]2CO)ncc1N(C)C(=O)C(C)(C)c1cc(C(F)(F)F)cc(C(F)(F)F)c1 |  | 20 µM (active)
4 | CC(C)(c1cc(Br)c(O)c(Br)c1)c1cc(Br)c(O)c(Br)c1 | inactive | 
5 | CN1C(=O)N(c2ccccc2Br)Cc2cnc(Nc3ccc4c(c3)OCC(CO)O4)nc21 (stereo unspecified) |  | 72.8 µM (active)
6 | CCOC(=O)O[C@H](C)OC(=O)c1ccc2c(c1)cc(C(=O)NC1CCN(C(C)C)CC1)n2Cc1cc(-c2ccc(Cl)s2)on1 | inactive | 
7 | CCCCCCCCOC(=O)c1cc(O)c(O)c(O)c1 | inactive | 
8 | CN(C)c1ccc(C(=C2C=CC(=[N+](C)C)C=C2)c2ccc(N(C)C)cc2)cc1 |  | 4.38 µM (active)
9 | COc1ccc2cc(S(=O)(=O)N[C@H](CC(=O)N[C@H](Cc3ccc(CN4[C@H](C)CCC[C@@H]4C)cc3)C(=O)N(C)C(C)C)c3ccc4c(c3)OCO4)ccc2c1 | inactive | 
10 | CCN(Cc1cccc(S(=O)(=O)O)c1)c1ccc(C(=C2C=CC(=[N+](CC)Cc3cccc(S(=O)(=O)O)c3)C=C2)c2ccccc2S(=O)(=O)[O-])cc1 | inactive | 
11 | Oc1ccc2ccccc2c1 | inactive | 
12 | Clc1cc(Cl)c2c(c1)N=C1CCCCCN1C2 | inactive | 
13 | CC(C)(O)c1ccc(CNC(=O)c2cccnc2Oc2ccc3nonc3c2)cc1 | inactive | 
14 | O=C(O)Cn1c(=O)n(Cc2ccc(Br)cc2F)c(=O)c2ccc(Cl)cc21 | inactive | 
15 | CC/C(=C(/CC)c1ccc(O)cc1)c1ccc(O)cc1 |  | 84.8 µM (active)
16 | COc1cc(C(=O)NC2CCN(C)CC2)ccc1Nc1ncc2c(n1)N(C1CCCC1)CC(F)(F)C(=O)N2C |  | 8.23 µM (active)
17 | CCN(CC)C(=O)c1cc(S(=O)(=O)Cc2ccccc2)c(N2CCC(c3ccccc3)CC2)cc1N(CC)CCN(C)C | inactive | 
18 | CC[C@@H]1C[C@H](N(Cc2cc(C(F)(F)F)cc(C(F)(F)F)c2)C(C)=O)c2cc(C(F)(F)F)ccc2N1C(=O)OC(C)C | inactive | 
19 | c1ccc2ccccc2c1 | inactive | 

Row | SMILES | outcome | AC50
20 | CCCCCCCCCCCO | inactive | 
21 | Cc1ccc(C(C)C)cc1 | inactive | 
22 | OC12N=C(c3ccccc3)SC1Cc1cc(Cl)ccc12 (stereo unspecified) |  | 9.92 µM (active)
23 | CN(C)C(=O)C1(N2CCCCC2)CCN(CC[C@@]2(c3ccc(Cl)c(Cl)c3)CN(C(=O)c3ccccc3)CCO2)CC1 |  | 25.2 µM (active)
24 | O=CCCCC=O | inactive | 
25 | NCc1cccc(C2CCN(C(=O)c3ccc(C#Cc4ccccc4F)o3)CC2)c1 |  | 86.3 µM (active)
26 | COc1cccc([C@H](O)C2CCN(CCc3ccc(F)cc3)CC2)c1OC | inactive | 
27 | CC(C)(C)c1csc(-c2cc3cc(OCc4ccccc4CC(=O)O)ccc3o2)n1 |  | 22.5 µM (active)
28 | O=c1[nH]sc2ccccc12 | inactive | 
29 | O=c1c(-c2ccc(O)cc2)coc2cc(O)cc(O)c12 | inactive | 
30 | CCCCCCCC[Si](OCC)(OCC)OCC | inactive | 
31 | CCCCOC(=O)CC(CC(=O)OCCCC)(OC(C)=O)C(=O)OCCCC | inactive | 
32 | CCCCCCCCN(C)CCCCCCCC | inactive | 
33 | CC[C@H](NC(=O)c1cc(F)ccc1NS(=O)(=O)c1cccc2cccnc12)c1ccccc1 |  | 33.8 µM (active)
34 | CCCCCCCCCCCC[N+](C)(C)C |  | 85.8 µM (active)
35 | O=C1CCC(C2CCCCC2)CC1 | inactive | 
36 | O=C1c2ccccc2C(=O)N1CCc1noc(-c2ccc(CN3CCCCCC3)s2)n1 | inactive | 
37 | CC1=CC(=O)/C(=C(/C)O)C(=O)O1 | inactive | 
38 | CCO[Si](CCCNC(N)=O)(OCC)OCC | inactive | 

The compounds below were run on Glutathione S-Transferase (GSTA2), GSTA2 (gene 2939) (assay: LTEA_HepaRG_GSTA2: Life Technologies and Expression Analysis (LTEA) Assay for Glutathione S-Transferase (GSTA2) using HepaRG (AID 2283497)). Conditions: mRNA level, 48 h; actives raise or lower the signal.
In short: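 qRT-PCR readout of GSTA2 transcript, normalized to three housekeeping genes, fitted bidirectionally against 0.5% DMSO baseline. Differentiated HepaRG cells received compound for 48 h at 8 concentrations (top 100 uM, half-log steps).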

Row | SMILES | outcome | AC50
39 | c1ccc2n[nH]nc2c1 | inactive | 
40 | Cc1oc2c(NC(=O)c3c(Cl)cccc3Cl)cccc2c1C(C)(C)O |  | 38.2 µM (active)
41 | Cc1cc(F)ccc1-c1cc(N2CC[C@@H](O)[C@H]2CO)ncc1N(C)C(=O)C(C)(C)c1cc(C(F)(F)F)cc(C(F)(F)F)c1 |  | 10.4 µM (active)
42 | CC(C)(c1cc(Br)c(O)c(Br)c1)c1cc(Br)c(O)c(Br)c1 |  | 72.4 µM (active)
43 | CN1C(=O)N(c2ccccc2Br)Cc2cnc(Nc3ccc4c(c3)OCC(CO)O4)nc21 (stereo unspecified) |  | 78 µM (active)
44 | CCOC(=O)O[C@H](C)OC(=O)c1ccc2c(c1)cc(C(=O)NC1CCN(C(C)C)CC1)n2Cc1cc(-c2ccc(Cl)s2)on1 | inactive | 
45 | CCCCCCCCOC(=O)c1cc(O)c(O)c(O)c1 | inactive | 
46 | CN(C)c1ccc(C(=C2C=CC(=[N+](C)C)C=C2)c2ccc(N(C)C)cc2)cc1 |  | 4.31 µM (active)
47 | COc1ccc2cc(S(=O)(=O)N[C@H](CC(=O)N[C@H](Cc3ccc(CN4[C@H](C)CCC[C@@H]4C)cc3)C(=O)N(C)C(C)C)c3ccc4c(c3)OCO4)ccc2c1 |  | 81.6 µM (active)
48 | CCN(Cc1cccc(S(=O)(=O)O)c1)c1ccc(C(=C2C=CC(=[N+](CC)Cc3cccc(S(=O)(=O)O)c3)C=C2)c2ccccc2S(=O)(=O)[O-])cc1 | inactive | 
49 | Oc1ccc2ccccc2c1 | inactive | 
50 | Clc1cc(Cl)c2c(c1)N=C1CCCCCN1C2 | inactive | 
51 | CC(C)(O)c1ccc(CNC(=O)c2cccnc2Oc2ccc3nonc3c2)cc1 | inactive | 
52 | O=C(O)Cn1c(=O)n(Cc2ccc(Br)cc2F)c(=O)c2ccc(Cl)cc21 | inactive | 
53 | CC/C(=C(/CC)c1ccc(O)cc1)c1ccc(O)cc1 | inactive | 
54 | COc1cc(C(=O)NC2CCN(C)CC2)ccc1Nc1ncc2c(n1)N(C1CCCC1)CC(F)(F)C(=O)N2C |  | 12 µM (active)
55 | CCN(CC)C(=O)c1cc(S(=O)(=O)Cc2ccccc2)c(N2CCC(c3ccccc3)CC2)cc1N(CC)CCN(C)C |  | 4.51 µM (active)
56 | CC[C@@H]1C[C@H](N(Cc2cc(C(F)(F)F)cc(C(F)(F)F)c2)C(C)=O)c2cc(C(F)(F)F)ccc2N1C(=O)OC(C)C | inactive | 
57 | c1ccc2ccccc2c1 | inactive | 

Row | SMILES | outcome | AC50
58 | CCCCCCCCCCCO | inactive | 
59 | Cc1ccc(C(C)C)cc1 | inactive | 
60 | OC12N=C(c3ccccc3)SC1Cc1cc(Cl)ccc12 (stereo unspecified) |  | 30 µM (active)
61 | CN(C)C(=O)C1(N2CCCCC2)CCN(CC[C@@]2(c3ccc(Cl)c(Cl)c3)CN(C(=O)c3ccccc3)CCO2)CC1 |  | 22 µM (active)
62 | O=CCCCC=O | inactive | 
63 | NCc1cccc(C2CCN(C(=O)c3ccc(C#Cc4ccccc4F)o3)CC2)c1 |  | 78.9 µM (active)
64 | COc1cccc([C@H](O)C2CCN(CCc3ccc(F)cc3)CC2)c1OC | inactive | 
65 | CC(C)(C)c1csc(-c2cc3cc(OCc4ccccc4CC(=O)O)ccc3o2)n1 |  | 31.9 µM (active)
66 | O=c1[nH]sc2ccccc12 | inactive | 
67 | O=c1c(-c2ccc(O)cc2)coc2cc(O)cc(O)c12 | inactive | 
68 | CCCCCCCC[Si](OCC)(OCC)OCC | inactive | 
69 | CCCCOC(=O)CC(CC(=O)OCCCC)(OC(C)=O)C(=O)OCCCC | inactive | 
70 | CCCCCCCCN(C)CCCCCCCC | inactive | 
71 | CC[C@H](NC(=O)c1cc(F)ccc1NS(=O)(=O)c1cccc2cccnc12)c1ccccc1 |  | 80 µM (active)
72 | CCCCCCCCCCCC[N+](C)(C)C |  | 93.7 µM (active)
73 | O=C1CCC(C2CCCCC2)CC1 | inactive | 
74 | O=C1c2ccccc2C(=O)N1CCc1noc(-c2ccc(CN3CCCCCC3)s2)n1 | inactive | 
75 | CC1=CC(=O)/C(=C(/C)O)C(=O)O1 | inactive | 
76 | CCO[Si](CCCNC(N)=O)(OCC)OCC | inactive | 
